The source made the active and inactive calls. Rule as the data show it: active = fold change permeability below about 0.7 or above about 1.3; inactive = in between.
Test: compounds altering in vitro BBB leakiness – cell-based, FITC-avidin fluorescence, HTS, primary screen (AID 1963498); also: test concentration not given here
Settings: brain endothelial barrier, actives lie on both sides

Fold change permeability, inactive:
CC(=O)OCC(=O)[C@@]1(O)CC[C@H]2[C@@H]3CCC4=CC(=O)CC[C@]4(C)[C@H]3C(=O)C[C@@]21C 0.9
C/C(O)=C(\C#N)C(=O)Nc1ccc(C(F)(F)F)cc1 1.2
CCCCCCCCCC[Si](C)(C)CCC(=O)NC(Cc1ccc(C)cc1)c1ccccc1 (centres undefined) 0.8
O=C(O)C1=CC(=C(c2ccc(O)c(C(=O)O)c2)c2ccc(O)c(C(=O)O)c2)C=CC1=O 0.9
OC(CCN1CCCCC1)(c1ccccc1)C1CC2C=CC1C2 (centres undefined) 1.1
CC(=O)O[C@H]1C[C@@H]2CC[C@@H]3[C@H](CC[C@@]4(C)[C@H]3C[C@H]([N+]3(C)CCCCC3)[C@@H]4OC(C)=O)[C@@]2(C)C[C@@H]1[N+]1(C)CCCCC1 1
NC(=O)C(=O)O 0.8
COc1ccccc1N1CCN(CCCCN2C(=O)c3ccccc3C2=O)CC1 0.9
CC(=O)OC(C)C[N+](C)(C)C (centres undefined) 1
C[C@H]1CC(=O)Nc2cc(C(=O)NCCC3CC3)ccc2N1C(=O)N1CC2CC2C1 (some centres undefined) 1.1
O=C(O)Cc1ccc(O)c(O)c1 1
C[n+]1ccccc1CC(=O)c1ccc(Br)cc1 0.9
O=C1CCC(c2ccc(-n3ccnc3)cc2)=NN1 1.1
OC[C@H]1O[C@@H](n2cnc3c(N[C@H]4CCC[C@@H]4O)ncnc32)[C@H](O)[C@@H]1O 1
CN(C)CCC(c1ccc(Cl)cc1)c1ccccn1 (centres undefined) 1.1
CCCCNc1cc(C(=O)O)cc(S(N)(=O)=O)c1Oc1ccccc1 1
CC(C)[C@H]1C(=O)N[C@@H](CCCN=C(N)N)C(=O)NCC(=O)N[C@@H](CC(=O)O)C(=O)N[C@H](Cc2ccccc2)C(=O)N1C 1.2
NC[C@@H]1O[C@H](O[C@H]2[C@@H](O)[C@H](O[C@@H]3[C@@H](O)[C@H](N)C[C@H](N)[C@H]3O[C@H]3O[C@H](CO)[C@@H](O)[C@H](O)[C@H]3N)O[C@@H]2CO)[C@H](N)[C@@H](O)[C@@H]1O 1
NC(=Nc1ccccc1)NC(=O)c1nc(Cl)c(N)nc1N 1.2
Nc1ccn([C@H]2CC[C@@H](CO)O2)c(=O)n1 1
OC[C@H]1NC[C@@H](O)[C@@H]1O 1
O=C(O)c1cccnc1C(=O)O 1.1
COc1cc2nc(N3CCN(C(=O)c4ccco4)CC3)nc(N)c2cc1OC 1
CC(CCc1ccc(O)cc1)NCCc1ccc(O)c(O)c1 (centres undefined) 1.2
Cn1ccc2cc(NC(=O)Nc3cccnc3)ccc21 1.2

Fold change permeability, active:
CC[C@]1(O)C[C@H]2CN(CCc3c([nH]c4ccccc34)[C@@](C(=O)OC)(c3cc4c(cc3OC)N(C=O)[C@H]3[C@@](O)(C(=O)OC)[C@H](OC(C)=O)[C@]5(CC)C=CCN6CC[C@]43[C@@H]65)C2)C1 2.1
NCCCCNCCCN 0.7
CCOC(=O)c1ccc(C#Cc2ccc3c(c2)C(C)(C)CCS3)nc1 2.1
CCc1cccc2c3c([nH]c12)C(CC)(CC(=O)O)OCC3 (centres undefined) 1.3
COc1ccc(/C=C/C(=O)Nc2ccc(C(F)(F)F)cc2)cc1OC 1.6
O=C(O)CSCC(=O)NC1CCSC1=O (centres undefined) 1.7
O=C(O)CCCCC1CCSS1 (centres undefined) 0.7
COc1cc(C(=O)OCCCN2CCCN(CCCOC(=O)c3cc(OC)c(OC)c(OC)c3)CC2)cc(OC)c1OC 1.5
O=c1c2ccccc2[nH]c(=S)n1CCN1CCC(=C(c2ccc(F)cc2)c2ccc(F)cc2)CC1 1.6
COc1ccc(-c2cc3ncc(C)n3c(Nc3ncccc3C(N)=O)n2)cc1OC 1.6
Nc1nc(OCc2cc(Br)cs2)c2[nH]cnc2n1 1.5
COc1ccc(S(=O)(=O)Nc2c(C)cc(C)cc2C)cc1 1.4
CCCCCOC(=O)Nc1nc(=O)n([C@@H]2O[C@H](C)[C@@H](O)[C@H]2O)cc1F 1.4
CCc1ccc(/C=C2/SC(=S)NC2=O)cc1 1.4
